Out of some 360,000 compounds screened, about 3,000 (0.83%) were called active. The sample as a whole holds a higher share of actives than the screen did. Unmarked numbers belong to inactive results. No stated cut-off is given here; in the data, active means inhibition above about 38%; inactive means the rest.
Each compound was assayed against G-protein coupled receptor 183 (Homo sapiens) (UniProt P32249) (assay: EBI2 receptor antagonists, beta-arrestin recruitment, primary screen, cell-based, luminescence, 7a,25-OHC stimulation, uHTS (AID 651636;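 further: enzyme fragment complementation signal reports receptor beta-arrestin coupling in cells; 0% = agonist plus DMSO wells and 100% = wells without agonist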)). Conditions: 7a,25-OHC stimulated, at 5 µM, hits give high values.
Sequence of G-protein coupled receptor 183 (Homo sapiens) (P32249 whole entry, looked up, the tested form may be a part): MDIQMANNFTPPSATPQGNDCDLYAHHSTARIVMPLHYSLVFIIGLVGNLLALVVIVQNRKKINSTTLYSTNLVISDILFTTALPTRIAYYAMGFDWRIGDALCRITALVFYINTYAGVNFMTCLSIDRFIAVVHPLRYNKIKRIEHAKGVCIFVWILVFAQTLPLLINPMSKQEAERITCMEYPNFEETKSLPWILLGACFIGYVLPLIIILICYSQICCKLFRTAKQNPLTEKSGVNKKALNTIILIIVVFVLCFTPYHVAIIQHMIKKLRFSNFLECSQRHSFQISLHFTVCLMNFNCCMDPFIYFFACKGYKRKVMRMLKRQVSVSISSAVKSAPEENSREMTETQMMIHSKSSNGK

Row | SMILES | inhibition
1 | CCOC(=O)C1CCN(C(=O)Nc2ccc(C)c(Cl)c2)CC1 | 8.32%
2 | COc1cc2c(cc1NC(=O)CN1CCN(S(=O)(=O)c3ccc(F)cc3)CC1)oc1ccccc12 | 3.04%
3 | N/C(=N\OC(=O)CCc1ccccc1)c1ccc(Cl)cc1 | 12.5%
4 | O=S1(=O)CC(N2CCN(CCO)CC2)CN1Cc1cn(Cc2cccc(Cl)c2)nn1 (configuration not stated) | -6.79%
5 | COc1ccccc1CNC(=O)C1Cc2ccccc2C(=O)O1 (configuration not stated) | -4.46%
6 | O=C(O)C1=C(C(=O)O)C2CCC1C2 | 6.95%
7 | CCOC(=O)N1CCN(C(=O)CSc2ccc(Cl)cc2)CC1 | 84.7% (active)
8 | COc1ccc(NC(=O)/C(Cl)=C(/Cl)S(=O)Cc2ccc(C)cc2)cn1 (configuration not stated) | 68.1% (active)
9 | COc1ccccc1N1CCN(C(=O)c2cc(=O)c3cc(C)ccc3o2)CC1 | 93.3% (active)
10 | CC(C)[C@H](NC(=O)c1ccc(F)cc1)C(=O)OCC(=O)NC(=O)c1cccn1C | -1.33%
11 | CC[C@]12c3[nH]c4cc(CCC(=O)N(C)C)ccc4c3CCN1C(=O)[C@@H](CC(=O)NCc1ccco1)C[C@@H]2C(=O)N1CCN(C(=O)c2ccco2)CC1 | -5.36%
12 | Cc1cccn2c(=O)c3cc(C(=O)NC4CCCCC4)sc3nc12 | 8.11%
13 | Cc1ccc(S(=O)(=O)NC2(C(F)(F)F)NC(=O)N(CCc3ccccc3)C2=O)cc1 (configuration not stated) | -2.6%
14 | Cc1cc(C)nc(/N=C2\NC(=O)CC(C(=O)O)N2c2ccc(Cl)cc2Cl)n1 (configuration not stated) | -2.42%
15 | COc1ccc(-c2nc(N)ncc2-c2ccc(Cl)cc2)c(O)c1 | 88.2% (active)
16 | CCCCC(=O)N(C)c1c(CC)nc2c(OCc3ccc(Cl)cc3Cl)cccn12 | 42.4% (active)
17 | CCOc1cc(-c2conc2N)cc(OCC)c1OCC | 7.1%
18 | O=C(O/N=C(/c1ccccc1)c1ccncc1)c1ccccc1[N+](=O)[O-] | -3.57%
19 | COc1ccccc1N1CCN(C(=O)c2cc(-c3ccc(Br)cc3)on2)CC1 | 50% (active)
20 | O=C(/C=C/c1ccc(OCc2c(F)cccc2Cl)cc1)N1CCOCC1 | 7.94%
21 | O=C1NC(c2ccccc2)Cc2ccncc21 (configuration not stated) | -15.8%
22 | CCCOC(=O)c1c(NC(=O)c2cnn3c2NC(c2ccccc2)CC3C(F)(F)F)sc2c1CCCC2 (configuration not stated) | -7.48%

Row | SMILES | inhibition
23 | O=C(Nc1ncc2c(n1)-c1ccccc1OC2)c1ccc(Cl)cc1 | 9.5%
24 | Cc1cccc(OCCC(=O)OCc2csc(CC(=O)Nc3ccccc3C)n2)c1 | -1.51%
25 | COc1ccc(CNC(=O)CN(c2ccc(OC)c(Cl)c2)S(=O)(=O)c2ccc(C)cc2)cc1 | 42% (active)
26 | COc1ccc(OC)c(Cc2cnc3nc(N)nc(N)c3c2C)c1 | -1.26%
27 | CCOC(=O)c1cnc(SCc2nc(N)nc(Nc3ccc(OC)cc3)n2)nc1N | -2.38%
28 | O=C(NNC(=S)Nc1ccc(F)cc1)[C@H]1C[C@@H]1c1ccccc1 | -13.1%
29 | CCCC1CCC(=NNC(=S)NCCc2ccccc2)CC1 (configuration not stated) | 66.9% (active)
30 | COc1ccc(C(=O)NC2CCN(C(=O)Nc3ccc(F)cc3)CC2)cc1 | -4.2%
31 | CCOc1cccc(OCCCOc2cccc3cccnc23)c1 | 4.1%
32 | Cc1nn(C)cc1/C=C1\CCC/C(=C\c2cn(C)nc2C)C1=O | 6.14%
33 | CCOc1ccc(-c2noc(CCC(=O)NC3CCCC3)n2)cc1OC | 8.53%
34 | CC1(c2nnc(Cc3ccccc3)o2)CC(c2ccccc2F)=NO1 (configuration not stated) | -4.25%
35 | Cc1ccc2oc(=O)c3cnn(CC(=O)N4CCN(c5ccccn5)CC4)c3c2c1 | 14.3%
36 | COc1ccc(O)c(/C=N/N=C/c2cccc([N+](=O)[O-])c2)c1 | 1.28%
37 | COc1ccc(CCNC(=O)CN(c2ccccc2)S(=O)(=O)c2ccccc2)cc1 | -2.04%
38 | Cc1ccc2oc(=O)c3cnn(CC(=O)N4CCCCCC4)c3c2c1 | 57.7% (active)
39 | CC[n+]1c(C)n(-c2ccccc2)c2ccc(NC(C)=O)cc21 | 3.98%
40 | CCCCn1nnnc1C(c1cccc(OC)c1OC)N1CCN(C/C=C/c2ccccc2)CC1 (configuration not stated) | 24.9%
41 | CC(=O)c1ccc(S(=O)(=O)N2CCC(Oc3ccc(-n4cnnn4)cc3)CC2)cc1 | 2.61%
42 | Cc1cccc(NC(=O)CN2CCN(CC(=O)NCC3(N4CCCCC4)CCCCC3)CC2)c1C | -3.14%
43 | Cc1ccc(C(=O)O)cc1S(=O)(=O)NCC1CCCO1 (configuration not stated) | -0.989%
44 | COc1cc(NC(=O)COC(=O)CSc2ccc3ccccc3c2)c(C)cc1[N+](=O)[O-] | -6.04%

Row | SMILES | inhibition
45 | Cc1ccc(-c2cc(C(F)(F)F)n3ncc(C(=O)N4CCCCC4c4cccnc4)c3n2)cc1 (configuration not stated) | 19.8%
46 | COc1ccc(NC(=O)CCNS(=O)(=O)c2ccc3c(c2)c(=O)n(C)c(=O)n3C)cc1OC | -1.47%
47 | CN(C)C(=S)N=c1ssc(=S)n1Cc1ccco1 | -5.43%
48 | COc1ccc(/C=C/C(=O)c2ccc(OC)cc2O)cc1 | 73.8% (active)
49 | Cc1[nH]c2c(C(=O)N3CCCC(CCC(=O)NCc4ccccc4F)C3)cccc2c1C (configuration not stated) | 2.8%
50 | O=C(c1cc2cc(F)ccc2[nH]1)N1CCN(c2ccc(F)cc2)CC1 | 71.3% (active)
51 | O=C(CSCc1ccc([N+](=O)[O-])cc1)NCCSCc1ccccc1 | 3.17%
52 | CC(C)C(c1nnnn1C1CCCC1)N1CCN(c2ccccc2F)CC1 (configuration not stated) | 11.7%
53 | CSc1ncnc2c1ncn2CCCNCc1cccs1 | -4.51%
54 | COc1ccc(N2CCN(C(=O)COc3ccc4c(C)cc(=O)oc4c3)CC2)cc1 | -7.37%
55 | CC(Oc1ccc(F)cc1)C(=O)N1CCN(c2ncccn2)CC1 (configuration not stated) | -0.409%
56 | Cc1ccc(OCC(O)CN2CCN(CC(O)COc3ccc(C)cc3Cl)CC2)c(Cl)c1 (configuration not stated) | 4.54%
57 | COc1ccc(CN(Cc2ccco2)S(=O)(=O)c2ccc(S(=O)(=O)N3CCCC3)cc2)cc1 | -7.47%
58 | COc1ccc(/C=N/N=C/c2c[nH]c(=O)c(C#N)c2Nc2ccccc2)cc1 | 90.2% (active)
59 | O=C(COc1ccc2c(c1)CCC2)N1CCN(c2ccc(F)cc2)CC1 | 44.5% (active)
60 | CCCCc1ccc(NS(=O)(=O)c2cccc(C(=O)N3CCCN(C)CC3)c2)cc1 | -4.46%
61 | O=C(NNC(=O)c1cnccc1C(F)(F)F)c1ccc(Cl)cc1 | -6.52%
62 | CN(CC(=O)Nc1ccc(Cl)cc1)C(=O)CNC(=O)c1ccc2ccccc2c1 | 2.02%
63 | COc1ccc(-c2c(-c3ccc(OC)cc3O)nc(C)nc2C(F)(F)F)cc1 | 14.5%
64 | Clc1cccc(N=C2NN=C(c3ccc4c(c3)OCCO4)CS2)c1 | 49.5% (active)
65 | CCOC(=O)c1nn(-c2cccc(C)c2)cc1C(=O)c1ccccc1 | 11%
66 | Cc1ccccc1C(=O)NCC(c1ccco1)N1CCc2ccccc21 (configuration not stated) | 6.76%

Row | SMILES | inhibition
67 | CCN1CCN(c2ccc([N+](=O)[O-])cc2C(=O)c2ccc(Cl)cc2)CC1 | 8.05%
68 | Cc1cccc(C(=O)NNC(=O)CSc2nnc(C(C)C)n2C)c1 | 2.91%
69 | CC(=O)N1CCN(CC(c2ccccc2)c2ccccc2)CC1 | -1.32%
70 | Cn1nnnc1SCC(=O)N1CCN(C(c2ccccc2)c2ccccc2)CC1 | 36.1%
71 | O=C(c1cc2ccccc2o1)N1CCN(c2cccc(C(F)(F)F)c2)CC1 | 36.7%
72 | CC(=O)c1ccc(S(=O)(=O)Nc2ccc(-c3ccc4nncn4n3)cc2)cc1 | 6.72%
73 | CN1CCc2ccccc2C1Cc1ccccc1NC(=O)c1sc2ccccc2c1Cl (configuration not stated) | 65.6% (active)
74 | Cc1nc(-c2ccc(Cl)cc2)sc1C(=O)CBr | 10.7%
75 | CC1(C)OC(=O)C2=C(C[C@@H](C3CCCC3)O[C@@H]2c2ccc(Cl)cc2)O1 | -3.37%
76 | COc1ccc(S(=O)(=O)N(CC(=O)NCc2ccco2)c2ccc(F)cc2)cc1 | -6.33%
77 | CN(C)c1nc(=Nc2cccc(Cl)c2)ss1 | 1.94%
78 | COc1ccc(OCC(=O)N2CCN(C(=O)c3cccs3)CC2)cc1 | 49.9% (active)
79 | Cc1cc(OCC(=O)N2CCN(c3ncccn3)CC2)ccc1Cl | 86.6% (active)
80 | CCCNC(=O)N1CCN(C(=O)NCCC)CC1 | -0.62%
81 | O=C(Cc1ccc(Cl)cc1)NCc1nc(-c2ccccc2)no1 | 4.5%
82 | COC(=O)N/N=C/c1c[n+]([O-])c2ccccc2[n+]1[O-] | -1.98%
83 | Cc1cccc(C)c1NC(=O)CN1CCN(c2ccc(F)cc2)CC1 | 0.0279%
84 | Cc1ccc(NS(=O)(=O)c2ccc3c(c2)NC(=O)CO3)cc1 | -3%
85 | CCc1nc2ccc(C(=O)N3CCN(c4cccc(Cl)c4)CC3)cc2nc1CC | -4.92%
86 | COc1cccc(N(CC(=O)NC2CCCC2)C(=O)Cn2nnc(-c3ccc(C)cc3)n2)c1 | 7.66%
87 | Cc1cccc(CS(=O)(=O)c2ncc(Cl)c(C(=O)Nc3ccc(F)cc3)n2)c1 | 30.8%
